An excerpt weighted towards active compounds, which were near 0.64% of everything screened.
AI-2 QS modul: Vibrio harveyi AI-2 quorum sensing modulation; activity change, % at 7.5 µM; 0.4% of 300,000 active; AID 2094; Vibrio harveyi JMH597 AI-2 luminescence/OD600 ratio, 9 h; hits give low values; strain lacks LuxN and CqsS sensors; 0 = neutral-control median; in the data active = activity change below about -75%, passing the limit was not always enough; inconclusive = no clear call, values can overlap the other calls;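 also: luminescence divided by OD600 gain over 9 h not by final OD600 alone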
Vif inh: blocks HIV Vif function. HEK293T cells, Vif self-association by quenched fluorescence, imaging, 24 h. inhibition, % at 7.49 µM. 0.35% of 340,000 active; in the data active = inhibition above about 50%, passing the limit was not always enough; inconclusive = no clear call, values can overlap the other calls; inactive = below about 31%
PvdQ inh: P. aeruginosa PvdQ acylase inhibition; purified PvdQ acylase, fluorescence plate reader; inhibition, % at 10 µM; 0.063% of 340,000 active; AID 488965; in the data active = inhibition above about 30%, passing the limit was not always enough; inconclusive = no clear call, values can overlap the other calls;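 also: 0% = vehicle neutral wells and 100% = reference inhibitor wells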
PDI turbidity: blocks human protein disulfide isomerase activity | P07237 | PDI insulin aggregation turbidity, A650, 90 min | inhibition, % at 10 µM | 0.052% of 350,000 active | AID 588391;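 active = mean inhibition across replicates of 30% or more, whatever share of single replicates reach that level; inconclusive = mean inhibition below 30% while every single replicate reaches 30%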
ERp5 inh: inhibitors of human ERp5 | ERp5 insulin aggregation, absorbance 650 nm, 90 min | inhibition, % at 9.99 µM | 0.05% of 350,000 active;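 active = mean replicate inhibition above about 25%, with every replicate also reaching it, limit read from the data, passing the limit was not always enough; inconclusive = only one of those two criteria met; inactive = neither criterion met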
Target sequence (Q15084 whole entry, looked up): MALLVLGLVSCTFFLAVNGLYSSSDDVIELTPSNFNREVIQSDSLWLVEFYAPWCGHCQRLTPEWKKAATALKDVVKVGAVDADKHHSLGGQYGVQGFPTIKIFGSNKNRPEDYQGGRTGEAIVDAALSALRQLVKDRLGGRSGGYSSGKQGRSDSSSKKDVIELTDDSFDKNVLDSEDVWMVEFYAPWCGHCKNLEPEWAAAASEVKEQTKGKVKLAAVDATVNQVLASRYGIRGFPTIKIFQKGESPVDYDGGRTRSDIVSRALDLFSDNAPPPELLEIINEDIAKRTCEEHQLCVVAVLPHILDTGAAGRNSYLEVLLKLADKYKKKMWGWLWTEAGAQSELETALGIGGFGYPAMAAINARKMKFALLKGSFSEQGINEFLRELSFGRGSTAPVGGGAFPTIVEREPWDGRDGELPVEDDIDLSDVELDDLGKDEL
Active calls of the source: *; ? = inconclusive; . = no result given.

SMILES | AI-2 QS modul | Vif inh | PvdQ inh | PDI turbidity | ERp5 inh
Clc1ccc(OCc2nc(-c3ccncc3)no2)c(Cl)c1 | 10 | -1 | -19 | -1 | .
COc1ccc(CN2C(=O)c3ccccc3C2=O)cc1 | 19 | 62* | 9 | -1 | -1
Cn1cc(CN2CCc3c([nH]c4ccccc34)C2C2CCCCC2)cn1 (stereo not given) | 16 | -5 | -11 | -2 | -2
COc1ccc(OCc2nc(N)nc(Nc3ccccc3OC)n2)cc1 | 10 | -1 | 8 | 8 | .
O=C(NC1CCCCCCC1)c1cc([N+](=O)[O-])ccc1Cl | 16 | -2 | 42* | 2 | -1
O=C(Cn1cnc([N+](=O)[O-])n1)N/N=C/c1cc(Cl)ccc1O | -84* | 0 | -11 | -10 | 0
O=C1c2cccc3c([N+](=O)[O-])ccc(c23)C(=O)N1c1nccs1 | 3 | 67* | -12 | -5 | .
Cc1ccc(C(=O)N/N=C\c2ccc(OC(=O)c3cccs3)cc2)cn1 | 32 | 3 | 2 | 14 | 9
CCOC(=O)c1sc2ccccc2c1OC(=O)c1ccccc1OC | 17 | 18 | 0 | 11 | 0
COc1ccc(Nc2nc(Nc3ccc(OC)cc3)nc(-n3[nH]c(=O)c(C)c3C)n2)cc1 | 18 | 56* | -7 | 4 | .
COC(=O)[C@H]1[C@H](CO)[C@H]2Cn3c(ccc(C4=CCCC4)c3=O)[C@H]2N1C(=O)C1CCC1 | . | . | . | . | -3
O=[N+]([O-])c1cc(-n2cnnn2)ccc1N1CCC(Cc2ccccc2)CC1 | 9 | 78* | 11 | 2 | .
C[C@@H]1CCCCO[C@H](CN(C)C(=O)Nc2ccc(F)cc2)[C@@H](C)CN([C@@H](C)CO)C(=O)c2cc(NC(=O)c3ccncc3)ccc2O1 | . | . | . | . | 3
CN(C)c1ccc(/C=C2\SC(=O)N(CCc3nnc(N)s3)C2=O)cc1 | 45 | 96* | 13 | 5 | 2
CC1(C)CC(=O)C2=C(C1)N(Cc1ccco1)C(=O)NC2(C(F)(F)F)C(F)(F)F | 9 | 54* | -8 | 6 | .
CO[C@@H]1CN(C)C(=O)c2cc(NC(=O)C3CCC3)ccc2OC[C@H](C)N(Cc2ccccn2)C[C@@H]1C | . | . | . | . | -2
NC(=NCc1ccc2c(c1)OCO2)NC(=O)c1ccccc1 | -77* | 1 | -8 | -2 | 1
CN1CCN(C(=O)C[C@H]2CC[C@H]3[C@@H](COC[C@H](O)CN3Cc3ccc4c(c3)OCO4)O2)CC1 | . | . | . | . | 1
CC(C)NCCOc1cccc(Br)c1 | . | 56* | -8 | 17 | .
Cc1ccc(CCC(=O)Nc2ccc(C)c(C)c2)o1 | -79* | -3 | -15 | -8 | -1
COc1ccc(NC(=O)Nc2ccc3c(c2)C(=O)N([C@@H](C)CO)C[C@H](C)[C@@H](CN(C)C(=O)Nc2ccc(C(F)(F)F)cc2)OCCCC[C@H](C)O3)cc1 | . | . | . | . | 0
Cc1ccc(NC(=O)COc2ccccc2)c(NC(=O)c2ccco2)c1 | -5 | 4 | -5 | 10 | 30*
Cc1ccc(Cc2c[nH]c(=S)s2)cc1 | -89* | 9 | 4 | 1 | 0
CCOC(=O)c1c(C)[nH]c(-c2csc(C)n2)c1C | 10 | -3 | -14 | 0 | 1
CC(C)NC(=O)N(C)C[C@H]1Oc2ncc(C#CC3CC3)cc2C(=O)N([C@@H](C)CO)C[C@@H]1C | . | . | . | . | -8
SMILES | AI-2 QS modul | Vif inh | PvdQ inh | PDI turbidity | ERp5 inh
Cc1noc(C)c1NC(=O)Nc1ccc2c(c1)C(=O)N([C@@H](C)CO)C[C@H](C)[C@H](CN(C)Cc1ccc3c(c1)OCO3)O2 | . | . | . | . | 1
CC(=O)Nc1ccc(S(=O)(=O)N2c3ccccc3C(C)=CC2(C)C)cc1 | 1 | 81* | -6 | -1 | -6
O=c1ccc2[n+]([O-])c3ccc(O)cc3oc-2c1 | -418* | 7 | 1 | 17 | -3
Cc1csc(NC(=O)CSc2ncnc3c2cnn3-c2ccccc2Cl)n1 | 11 | 73* | 7 | -2 | .
CC1=NC(C(F)(F)F)(C(F)(F)F)C2=C(CC(C)(C)CC2=O)N1Cc1ccco1 | 4 | -5 | 7 | -1 | .
CCc1ccc(OCC(=O)N/N=C(\C)c2ccc(O)cc2O)cc1 | -78* | 9 | -2 | -5 | -1
COc1ccc(Nc2nc(OC)nc(OC)n2)cc1 | -1 | -3 | -10 | 3 | 1
COC(=O)[C@H]1[C@H](CO)[C@H]2Cn3c(ccc(-c4ccccc4OC)c3=O)[C@H]2N1C(=O)c1cccnc1 | . | . | . | . | 1
Cc1ccc(N=C(c2cccs2)N2CCOCC2)cc1 | -2 | 63* | -12 | 5 | .
O=C(Nc1nnc(-c2ccco2)o1)c1cccc(Cl)c1 | -134* | 4 | -6 | 1 | -3
Cc1cccc2cc(C#N)c(SCC(=O)N3CC(=O)Nc4ccccc43)nc12 | 1 | 61* | -12 | 8 | .
CCCC(=O)Nc1ccc2c(c1)OC[C@H](C)N(C(=O)CC)C[C@@H](C)[C@H](OC)CN(C)C2=O | . | . | . | . | 2
O=C(Cc1ccccc1)Nc1ccc(N2CCOCC2)cc1 | 13 | 59* | 5 | -18 | -2
C[C@@H]1CN([C@@H](C)CO)C(=O)c2cc(NC(=O)c3ccccc3)ccc2O[C@@H](C)CCCCO[C@@H]1CN(C)C(=O)c1ccccc1 | . | . | . | . | 2
Cc1ccc(/C=C/C(=O)c2ccccc2)cc1 | 11 | 12 | -5 | 11 | .
O=C(NCC[C@@H]1CC[C@@H](NC(=O)C2CCCCC2)[C@H](CO)O1)c1ccc(F)cc1 | . | . | . | . | 1
CCC(=O)n1nc(-c2ccc(Cl)cc2)nc1SC | -1 | 53* | -4 | -16 | .
COc1cccc(C(=O)CC(C#N)c2ccc(F)cc2)c1 (stereo not given) | -7 | 0 | 69* | 13 | -1
Fc1ccc(-c2csc(-c3ccccn3)n2)cc1F | 17 | -6 | 33* | -1 | 3
COc1cccc(-c2ccc3c(c2)[C@@H]2[C@@H](CCN2S(=O)(=O)c2cccc(OC)c2)[C@H](CO)N3)c1 | . | . | . | . | 21
COc1ccc(C)cc1NC(=O)CN1C(=O)C2CC=CCC2C1=O (stereo not given) | . | -3 | -15 | 0 | 2
CCC[C@@H](CN1CCC[C@H]1CN1C(N)=NC[C@H]1CC(C)C)N1C[C@@H]([C@H](C)CC)N(CCCC2CCCC2)C1=N | . | . | -4 | -69 | 27*
CCOC(=O)Cn1c(COc2ccccc2OC)[n+](C)c2ccccc21 | 28 | 66* | . | -4 | 2
Cc1nonc1C(=O)N/N=C/c1ccc([N+](=O)[O-])o1 | -96* | 3 | -9 | 0 | 2
Cc1cccc(-n2c(SCC(=O)N(C)C3CCS(=O)(=O)C3)nc3ccccc3c2=O)c1C (stereo not given) | 3 | -14 | -13 | -10 | -2
O=[N+]([O-])c1cccnc1Sc1n[nH]c(-c2ccc(Cl)cc2)n1 | 2 | 2 | -2 | -2 | 2
Cc1ccnc(NC(=O)CNC(=O)c2ccc(Br)o2)c1 | -85* | 35 | 12 | 13 | -3

Assay outcomes deposited in PubChem by Broad Institute.
